Hits are enriched below; roughly 1.4% of the tested compounds scored in any of these assays.
ALOX12 inh: Primary qHTS assay for inhibitors of human arachidonate 12S-lipoxygenase (ALOX12): Round 2. AID 1671190, 2021. Potency, µM (top dose mostly 108 µM), hits mostly inhibitors. actives 1.1% (n = 580,000). purified 12hLO, xylenol orange hydroperoxide absorbance
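Hydroperoxide product was detected by ferrous iron/xylenol orange as the 573 to 405 nm absorbance ratio. Arachidonic acid at 40 uM (final) was turned over for 30 min at room temperature by 150 nM human 12hLO, pH 7.0 Hepes buffer, after 15 min compound preincubation.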
Vif-A3F inh: qHTS for Inhibitors of Vif-A3F Interactions: qHTS; actives 0.2% (n = 390,000); AID 602313, 2012; Potency, µM (series often up to 46.1 µM); HeLa A3F-eYFP + Vif (tagged APOBEC3F with the HIV-1 protein that degrades it), YFP fluorescence increase; also: nearly all actives have a fitted effect of over 65% in size
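Fluorescence increase (Ex 488/Em 500-530) after overnight compound treatment at 37 deg C flags inhibition of Vif-driven A3F-eYFP loss in stable HeLa A3F-eYFP/Vif cells seeded overnight beforehand.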
Akt phos inh: HTS Assay for Inhibitors of Akt Phophorylation: Primary Screen; actives 0.32% (n = 360,000); AID 651550, 2012; activity change, % for hits at 50 µM; Neuro2A IGF-stimulated pAkt S473 HTRF, 20 min; hits give low values; in the data active = activity change below about -80%; inconclusive = mostly about -51% to -80%
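Single-point screen (50 µM final compound) in Neuro2A cells stimulated 20 min with 6 nM IGF at 37 deg C. After lysis, Ser473-phosphorylated Akt read by HTRF (ex 330 nm, em 615/665 nm) as the 665/615 ratio.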
Vif-APOBEC3G blk: qHTS for Inhibitors of Vif-A3G Interactions: qHTS. HeLa A3G-eYFP + Vif (tagged APOBEC3G with the HIV-1 protein that degrades it), YFP fluorescence, overnight. AID 602310, 2012. Potency, µM (series often up to 46.1 µM), most hits filed as inhibitors. actives 0.076% (n = 410,000). DNA dC->dU-editing enzyme APOBEC-3G (Homo sapiens), Q9HC16; also: nearly all actives have a fitted effect of over 60% in size
Target sequence (Q9HC16 whole entry, looked up): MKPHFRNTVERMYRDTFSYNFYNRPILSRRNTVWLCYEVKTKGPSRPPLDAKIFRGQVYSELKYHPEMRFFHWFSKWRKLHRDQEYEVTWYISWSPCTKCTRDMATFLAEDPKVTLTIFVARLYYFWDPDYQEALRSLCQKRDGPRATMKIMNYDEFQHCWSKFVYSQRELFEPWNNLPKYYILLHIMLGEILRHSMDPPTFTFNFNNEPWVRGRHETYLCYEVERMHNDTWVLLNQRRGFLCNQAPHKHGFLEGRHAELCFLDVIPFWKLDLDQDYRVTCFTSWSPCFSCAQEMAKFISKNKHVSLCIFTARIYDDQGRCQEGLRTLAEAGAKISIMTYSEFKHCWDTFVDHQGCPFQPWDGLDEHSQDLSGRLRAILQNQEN
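HeLa cells stably expressing Vif and C-terminally eYFP-tagged A3G, seeded overnight at 37 deg C, then exposed to compound by pintool overnight at 37 deg C. Rise in yellow fluorescence (Ex 488/Em 500-530, Acumen) marks blocked Vif-driven A3G degradation.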
TSG101-PTAP inh: qHTS Assay for Iinhibitors of HIV-1 Budding by Blocking the Interaction of PTAP/TSG101; Fluorescence polarization, FITC-PTAP peptide / Tsg101 binding; Potency, µM (titrated, usually from 115 µM), most hits filed as inhibitors; 340,000 tested, under 10 active; AID 493005, 2010; active = well fitted inhibition curve with a large enough effect in the main read-out, with a control signal flat, not every such curve was filed as active; inconclusive = small, poorly fitted or top-dose-only effect, or effect the other way, or a change in a side signal; inactive = no such curve, though single readings can be large or run the other way
Target sequence (Q99816 whole entry, looked up): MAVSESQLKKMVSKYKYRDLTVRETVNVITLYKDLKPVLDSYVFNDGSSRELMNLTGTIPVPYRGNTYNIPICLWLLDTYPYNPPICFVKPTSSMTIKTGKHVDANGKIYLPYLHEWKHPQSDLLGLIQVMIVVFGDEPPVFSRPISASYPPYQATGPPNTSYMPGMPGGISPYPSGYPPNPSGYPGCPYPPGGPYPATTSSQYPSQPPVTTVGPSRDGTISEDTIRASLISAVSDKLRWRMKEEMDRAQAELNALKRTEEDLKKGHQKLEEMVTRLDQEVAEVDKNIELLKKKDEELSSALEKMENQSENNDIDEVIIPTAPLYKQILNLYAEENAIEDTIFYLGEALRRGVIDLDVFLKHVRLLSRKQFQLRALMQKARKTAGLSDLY
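Steps: Tsg101 binding domain dispensed (10 uM final), compounds pinned in DMSO, FITC-labeled PTAP-motif peptide added (50 nM final); after 20 min binding at room temperature, polarization measured.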
S-ASM inh: Inhibitors of Secretory Acid Sphingomyelinase (S-ASM): qHTS; placental ASM, HMU-PC fluorogenic substrate, 60 min; Sphingomyelin phosphodiesterase (Homo sapiens), P17405; Potency, µM (highest dose often 57.5 µM), hits mostly inhibitors; actives 0.006% (n = 340,000)
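Steps: dispense placental human ASM, pin compound, wait 10 min at room temperature, add HMU-PC0 substrate at 9 uM final, incubate 60 min at 37 °C, add stop solution raising pH to 10, read fluorescence.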
Numbers stand for hits; n = inactive; u = inconclusive; x = no result given; ! = not confirmed by another sample. Unless noted, calls follow the shape of the dose curve; as a rule, active = well fitted curve in the direction sought with a large enough effect; inconclusive = small, poorly fitted or top-dose-only effect, or another doubt; inactive = no such curve, though single readings can be large; an effect the other way counts as inactive or inconclusive.

SMILES	ALOX12 inh	Vif-A3F inh	Akt phos inh	Vif-APOBEC3G blk	TSG101-PTAP inh	S-ASM inh
COc1cccc(OCCCn2c(-c3ccc(Cl)cc3)nc3ccccc3c2=O)c1	n	n	x	n	x	x
CCN1C(=O)C(O)(CC(=O)c2c(C)coc2C)c2ccccc21 (stereo not drawn)	n	n	n	n	n	n
c1cncc(-c2[nH]ncc2CNCc2cccs2)c1	7.1µM	x	x	x	x	x
CCOC(=O)C1=C(O)/C(=C\c2cc(C)n(-c3ccc(F)cc3)c2C)N=C1C	35.5µM	n	n	n	n	n
Cc1ccc2nc(C(C)(C)C)c(Cc3ccsc3)n2c1	6.3µM	x	n	u	x	x
Cc1ccc(-c2noc([C@@H]3C[C@@H](O)CN3Cc3ccccc3O)n2)cc1F	32µM	x	x	x	x	x
Cc1ccc(S(=O)(=O)Nc2ccc(F)c(F)c2O)cc1	u	x	n	x	x	x
O=C(Nc1ccc(N2CCOCC2)c(S(=O)(=O)Nc2ccc(Cl)cc2)c1)c1cnccn1	8.9µM	n	n	n	n	n
Cn1c(=O)c(=O)n(C)c2cc(N3CCCC3)c(NS(=O)(=O)c3ccc(Cl)cc3)cc21	39.8µM	n	n	n	n	n
CC(=O)NC(c1ccc(C)cc1)c1cc([N+](=O)[O-])c2cccnc2c1O (stereo not drawn)	45µM	n	n	n	n	n
COc1ccc(C(=O)NC(=S)NNC(=O)c2ccc(NC(=O)C(C)C)cc2)cc1	44.7µM	n	n	n	n	n
Cc1cccc(C)c1Nc1nc2ccccc2nc1NS(=O)(=O)c1ccccc1	n	11µM	x	n	x	x
COc1ccc(C(CNC(=O)c2cccc3c(=O)c(C)c(-c4ccccc4)oc23)N(C)C)cc1 (stereo not drawn)	n	x	x	x	x	x
COCc1nncn1C1CCN(S(=O)(=O)c2ccc(C)c(Cl)c2)CC1	n	x	x	x	x	x
COc1ccc(OC)c(C2CC(=O)N3CN(c4cccc(Cl)c4C)CSC3=C2C#N)c1 (stereo not drawn)	11.2µM	n	n	n	n	n
O=C(Cc1c(O)c2ccccc2oc1=O)c1ccc(C(F)(F)F)cc1	n	n	n	n	n	n
CCN(CC)CCNC(=O)c1ccc(NC(=O)Cc2cccc(C(F)(F)F)c2)cc1	44.7µM	x	x	x	x	x
O=S(=O)(c1ccc2nc(N3CCN(c4ccccc4)CC3)ccc2c1)N1CCCC1	3.55µM	x	x	x	x	x
Cc1nc(C)c(-c2csc(Nc3ccccn3)n2)s1	u	n	n	n	n	n
O=C(CSc1ccc2c(c1)OCCO2)NCc1ccccc1	n	n	n	n	n	n
O=C1C=C(NCCc2cc(Br)c(O)c(Br)c2)C(=O)c2ncccc21	35.5µM	n	n	u	n	n
COc1ccc(CN(C)CC(=O)Nc2cc(C)nn2-c2ccccc2C)cc1	n	x	x	x	x	x
OC(c1ccccc1)(c1ccccc1)C1CCN(CCCOc2ccc(-c3ccc(F)cc3F)cc2)CC1	39.8µM	x	x	x	x	x
O=C1NCc2ccccc2CC12CCN(Cc1ccnc3ccccc13)CC2	28µM	x	x	x	x	x
Cc1cc(C)c(C(=O)CC2(O)C(=O)Nc3ccccc32)cc1C (stereo not drawn)	n	x	-116%	n	n	n
SMILES	ALOX12 inh	Vif-A3F inh	Akt phos inh	Vif-APOBEC3G blk	TSG101-PTAP inh	S-ASM inh
CN(CCc1ccccc1)c1cc2c(c3c1ccn3C)C1CCC2C1 (stereo not drawn)	45µM	x	n	n	x	x
O=C(CSc1nnc(-c2ccccn2)n1Cc1ccco1)c1ccccc1	u	n	n	n	n	n
COC(=O)C(C)NC(=S)N1CCN(c2c(F)cc3c(=O)c(C(=O)O)cn(C4CC4)c3c2OC)CC1C (stereo not drawn)	8.9µM	n	n	n	n	n
C=CCNC(=O)c1cc(-c2ccncc2)nc2ccccc12	n	x	x	x	x	x
NC(=O)c1nc(Nc2ccccc2)sc1NC(=O)c1c(F)cccc1F	n	n	x	n	x	x
O=S(=O)(c1ccccc1)N1CCC(N2CCCCCC2)CC1	4.47µM	n	n	n	n	n
CCC1c2ccsc2CCN1C(=O)CNC(=O)c1ccccc1Cl (stereo not drawn)	n	x	x	x	x	x
CCOc1cc(/C=C(\C#N)C(=O)Nc2cccc(C(=O)O)c2)ccc1OCc1ccccc1Cl	n	n	n	n	n	n
O=C(O)Cn1ccc2cc(OCc3cccc(-c4ccncc4)c3)cnc21	n	x	x	x	x	x
Oc1ccc(-c2csc(Nc3ccc4c(c3)OCO4)n2)c(O)c1	31.6µM	n	n	n	n	n
CC1(C)CC(C(N)=S)CCO1 (stereo not drawn)	n	n	n	n	n	n
Cc1ccc(O)c(/C=N/NC(=O)Cc2ccc(Cl)cc2)c1	n	n	n	n	n	n
CCN(CC)CCNC(=O)c1ccc(NC(=O)Cc2cccc3ccccc23)cc1	n	n	n	n	n	n
Oc1ccc(/C=N/n2c(COc3ccccc3)n[nH]c2=S)c(O)c1	45µM	n	n	n	n	n
CCCC(=O)N(C)CCc1ccccc1	n	x	x	x	x	x
COc1ccc(-c2nc3ccccc3c(=O)n2NC(=S)N(C)C)cc1	35µM	n	n	n	n	n
O=C(CN1CCC2(CC1)OCCO2)c1c[nH]c2ccccc12	n	x	-122%	n	n	n
COC(=O)C1=C(CCc2ccccc2)NC(=O)NC1c1ccc(C#N)cc1 (stereo not drawn)	n	n	n	n	n	n
Cc1cc(NC(=O)CS(=O)(=O)c2ccc(C(C)(C)C)cc2)no1	n	x	x	x	x	x
CNC(=O)CCS(=O)(=O)Cc1coc(-c2cccc(F)c2)n1	n	x	x	x	x	x
CCn1c(-c2ccc(-c3ccccc3)cc2)c[nH]c1=S	u	n	n	n	n	n
O=C(Nc1ccnn1C1CCN(Cc2ccc(OC3CCCC3)cc2)CC1)C1CC1	8.91µM	x	x	x	x	x
O=C1C2C(c3ccccc3)C=CC(c3ccccc3)C2C(=O)N1CCCO (stereo not drawn)	n	n	-102%	n	n	n
CC1(C)CC2(CC(c3ccccc3F)c3cc(Cl)c(O)cc3O2)NC(=S)N1 (stereo not drawn)	32µM	n	n	n	n	n
O=C(N=c1ccn(-c2nc3ccccc3nc2NS(=O)(=O)c2ccccc2)cc1)c1ccccc1Cl	n	7.1µM	n	n	n	n
Oc1ccc(-c2nc(-c3ccccc3)c(-c3ccc(Br)cc3)[nH]2)cc1	u	n	x	n	x	x
COC(=O)CN1C(=O)S/C(=C/c2ccc(N3CCCCC3)o2)C1=O	44.7µM	u	n	n	u	u
CCn1c(/C=C/c2ccc(O)c(O)c2)nc2ccccc2c1=O	14µM	n	n	u	n	n
Fc1ccc(N/N=C/c2ccccc2Cl)c(F)c1	3.2µM	x	x	x	x	x
